Shiga toxin inh – A qHTS for Small Molecule Inhibitors of Shiga Toxin | 9.2% of 290,000 active | Vero cells, Shiga toxin protein synthesis inhibition reporter | inhibition, % at 38.7 µM; in the data active means inhibition mostly above about 28%, no sharp cut-off; inactive means mostly below about 43%
Pf growth 48h – Primary qHTS for delayed death inhibitors of the malarial parasite plastid, 48 hour incubation | AID 504832, 2011 | Potency, µM (top dose mostly 28.7 µM), usual class: inhibitors | 5.9% of 310,000 active | P. falciparum luciferase growth in erythrocytes, 48 h
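Luciferase-expressing P. falciparum in infected erythrocytes (2% hematocrit, 0.1% parasitemia final) in RPMI 1640/0.5% Albumax were exposed to compound for 48 hours at 37 C, 5% CO2; growth read as luminescence.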
HCMV antiviral – qHTS Assay for inhibitors of the human cytomegalovirus (HCMV) | HFF cells, HCMV-luciferase reporter, 72 h; active compounds read low | activity change, negative = inhibition, % at 57.5 µM | 4.5% of 410,000 active | AID 1259415, 2018; in the data active means activity change below about -60%; inconclusive means no clear call, values can overlap the other calls; inactive means above about -39%
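Compounds were evaluated in HFFs infected with an HCMV luciferase reporter virus (MOI 1 PFU/cell). Luciferase in lysates collected 72 h post infection served as the replication measure.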
Pf growth 96h – Primary qHTS for delayed death inhibitors of the malarial parasite plastid, 96 hour incubation; P. falciparum luciferase reporter growth, 96 h; Potency, µM (titrated, usually from 28.7 µM), most hits filed as inhibitors; 6.9% of 320,000 active; AID 504834, 2011
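Infected RBCs, 2% Hct / 0.05% parasitemia final; luciferase-reporter P. falciparum; cpd 96 h, 37 C, 5% CO2; luciferase detection reagent; luminescence.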
CHX counter – Cycloheximide Counterscreen for Small Molecule Inhibitors of Shiga Toxin. cell reporter, cycloheximide protein synthesis inhibition counterscreen. max response, %. 12% of 300,000 active. AID 2314, 2010; in the data active means max response mostly above about 13%, no sharp cut-off; inactive means mostly below about 14%; further: read at 38.3 µM for the half of the compounds with a filed dose
Large screens that a line does not name were inactive. Most compounds without a hit are left out; they make up all but 20% or so of the library. Unless noted, the call rests on the fitted dose curve; in most records, active means well fitted inhibition curve with a large enough effect; inconclusive means small, poorly fitted or top-dose-only effect, or another doubt; inactive means no such curve, though single readings can be large or run the other way.

Cc1ccc(NCc2nnc3n2CCCCC3)cc1	Pf growth 96h inconclusive
Nc1nonc1-c1nc2ccccc2n1CC(=O)Nc1cccc(Cl)c1Cl	none (no result: Shiga toxin inh, Pf growth 48h, Pf growth 96h, CHX counter)
COc1ccc(S(=O)(=O)N2CCOCC2)cc1NC(=O)/C=C/c1ccc(F)cc1	Pf growth 48h inconclusive, Pf growth 96h inconclusive (no result: Shiga toxin inh, CHX counter)
CCCN1C(=O)/C(=C/c2ccc(C)o2)SC1=Nc1ccc(OC)cc1	Pf growth 48h inconclusive, Pf growth 96h inconclusive
Cc1ccc(-c2nc(P(=O)(c3ccccc3)c3ccccc3)c(N3CCOCC3)o2)cc1	Pf growth 48h 10µM, Pf growth 96h 10µM
COc1cccc(-c2cc(C(=O)N3CCN(Cc4ccc5c(c4)OCO5)CC3)on2)c1	none
Cc1ccc(NC(=O)Nc2ccccc2F)cc1S(=O)(=O)N1CCOCC1	Pf growth 48h inconclusive, Pf growth 96h inconclusive (no result: Shiga toxin inh, CHX counter)
O=C(COC(=O)CCSc1ccccc1)Nc1ccccc1	none (no result: Shiga toxin inh, Pf growth 48h, Pf growth 96h, CHX counter)
COc1cc(/C=N/NC(=O)c2cc(-c3ccccc3)sc2N)cc(OC)c1OC	Pf growth 48h inconclusive, Pf growth 96h inconclusive
CCOCCCn1c(=NC(=O)c2ccc(OC)c(OC)c2)c(C#N)cc2c(=O)n3cccc(C)c3nc21	Pf growth 48h 2.33µM (no result: HCMV antiviral, Pf growth 96h)
Cn1ccnc1C(=O)c1ccc(S(=O)(=O)N2CCCC2)cc1	CHX counter 13.8
N#CCCN(C(=O)CSc1nc(-c2ccccc2)cn1N)c1ccc(F)cc1	none (no result: Pf growth 96h)
Cc1ccc(-c2ccccc2)n1-c1cccc(C(=O)O)c1	Shiga toxin inh 163.0, CHX counter 65.6
Cc1ccc(NC2=NC(c3ccc(F)cc3)n3c(nc(C)cc3=O)N2)cc1 (stereo not drawn)	Pf growth 48h inconclusive, Pf growth 96h inconclusive
Cc1nnc(N2CCC(C(=O)NCc3ccc(F)cc3)CC2)c2nn(-c3ccc(Cl)cc3)c(C)c12	HCMV antiviral -86 (no result: Shiga toxin inh, Pf growth 48h, Pf growth 96h, CHX counter)
COc1cc(-c2nc(-c3ccccn3)no2)cc(OC)c1OC	Shiga toxin inh 80.8, CHX counter 17.3
COc1ccc(Cl)cc1NC(=O)C1CCN(S(=O)(=O)c2ccc3c(c2)CC(C)N3C(C)=O)CC1 (stereo not drawn)	HCMV antiviral -63 (no result: Shiga toxin inh, Pf growth 48h, Pf growth 96h, CHX counter)
Cc1ccc(N(CC(=O)N/N=C/c2ccc(OC3CSC3)cc2)S(=O)(=O)c2ccccc2)c(C)c1	Pf growth 48h inconclusive, Pf growth 96h 11.7µM
O=C(Nc1ccc2c(c1)C(=O)NC2=O)c1ccccc1Cl	none
CC(C)CC(CSc1ccc(Br)cc1)N1CCN(CC(C)C)CCC1=O (stereo not drawn)	Shiga toxin inh 108, CHX counter 80 (no result: Pf growth 48h, HCMV antiviral, Pf growth 96h)
COc1cccc(C(=O)Nc2cccc3cccnc23)c1OC	CHX counter 22 (no result: Shiga toxin inh, HCMV antiviral)
CCOC(=O)[C@]12Cc3ccccc3[C@H]1N(Cc1ccccc1)C(=O)c1cc(OC)ccc12	none (no result: Shiga toxin inh, Pf growth 48h, Pf growth 96h, CHX counter)
Nc1nnc(Cc2cccc(Br)c2)s1	none
O=C(Nc1cnc2ccccc2c1)c1ccncc1	Shiga toxin inh 183, CHX counter 73 (no result: Pf growth 48h)
CCN(CC)C(=O)C(=O)c1cccn1-c1c(Cl)cccc1C#N	none
COCCCn1nnnc1SCC(=O)Nc1ccc2c(c1)OCCO2	Pf growth 96h 13µM
Cc1c(C)c2ccc(OCC(=O)N3CCOCC3)c(C)c2oc1=O	CHX counter 20.1
Cc1ccc(S(=O)(=O)Nc2cc(=O)[nH]c(SCc3ccccc3Cl)n2)cc1	HCMV antiviral -66
O=C(CN1C(=O)NC(Cc2ccccc2)C1=O)Nc1ccccc1 (stereo not drawn)	none
COc1cc(OC)cc(C(=O)NC2CCSc3ccccc32)c1 (stereo not drawn)	Pf growth 96h inconclusive
O=C(CN1CCNCC1)NC1CCCCC1	none (no result: Shiga toxin inh, CHX counter)
CCOc1ccc2nc(NC(=O)CSc3nc(-c4ccccc4)c(C#N)c(=O)[nH]3)sc2c1	Shiga toxin inh 39, CHX counter 41
CCc1nnc(NC(=O)Nc2ccc(Cl)cc2)s1	Shiga toxin inh 51.8, Pf growth 48h inconclusive, Pf growth 96h inconclusive, CHX counter 25.5
Cc1nn(CC(=O)NCc2cccs2)c(=O)c2nn(-c3ccccc3)c(C)c12	HCMV antiviral -71
S=C(Nc1ccccc1Cl)N(Cc1cccnc1)Cc1ccco1	Pf growth 48h 4.1µM, Pf growth 96h inconclusive
CCOC(=O)C(C)NC(=O)c1c(C)oc2ncn(CC(C)C)c(=O)c12 (stereo not drawn)	none (no result: Shiga toxin inh, Pf growth 48h, Pf growth 96h, CHX counter)
CCN(CC)c1ccc(NC(=O)Nc2ccccc2)cc1	Shiga toxin inh 58, Pf growth 48h inconclusive, CHX counter 48
CCN1C(=O)c2ccccc2Sc2ccc(C(=O)NCCN3CCOCC3)cc21	Pf growth 96h inconclusive
O=C(Nc1ccccc1C(=O)Nc1ccncc1)c1ccccc1	Pf growth 48h inconclusive, Pf growth 96h inconclusive
C/C(CCc1ccc2c(c1)OCO2)=N\NC(=O)c1ccccc1	Shiga toxin inh 75.5, CHX counter 35.5
c1ccc2c(c1)OCCOCCOCCOCCOCCOc1ccccc1OCCOCCOCCO2	Pf growth 48h inconclusive, HCMV antiviral -98, Pf growth 96h 7.4µM
COc1ccc([C@H]2C[C@@H](O)[C@H](n3cc(C4CC4)nn3)CN2CC2CCCCC2)cc1	none (no result: Shiga toxin inh, Pf growth 48h, Pf growth 96h, CHX counter)
O=Cc1ccc(N2CCN(S(=O)(=O)c3ccc4c(c3)CC(=O)N4)CC2)cc1	none (no result: Shiga toxin inh, Pf growth 48h, Pf growth 96h, CHX counter)
CCOC(=O)CC(=O)CSc1nnc2sc3ccccc3n12	none
CC(C)C1C(=O)N(Cc2cn(CCC3OCCO3)nn2)CCS(=O)(=O)N1Cc1ccc(-c2ccc(Cl)cc2)cc1 (stereo not drawn)	none (no result: Shiga toxin inh, Pf growth 48h, Pf growth 96h, CHX counter)
CCSc1nnc(NC(=O)c2nc(S(=O)(=O)Cc3ccc(F)cc3)ncc2Cl)s1	Shiga toxin inh 75.0, HCMV antiviral -102.3, CHX counter 50.4
Cc1cccc(C)c1OCc1cc(C(=O)N2CC3C[C@@H]4CC2C[C@H](C3)C4)no1	Shiga toxin inh 96, CHX counter 65
C[C@@]12CCC=C[C@H]1[C@H](c1ccc(/C=C/c3ccccc3)cc1F)N(Cc1ccccc1)C2=O	Pf growth 48h 12µM, Pf growth 96h inconclusive
N#CN(Cc1ccccc1)Cc1ccccc1	none
C=CCNC(=O)CSCc1ccc(Br)cc1	none
COc1ccc(C(=O)Nc2ccc(/C(C)=N/NC(=O)c3ccccc3O)cc2)cc1OC	Shiga toxin inh 44, CHX counter 37
CCc1cc(=O)oc2c3c(cc(OCC(=O)NCc4ccccn4)c12)OC(C)(C)CC3	Pf growth 48h inconclusive, Pf growth 96h inconclusive
Cc1ccc(Nc2cc(C)c3ccc(O)cc3n2)cc1C	Shiga toxin inh 83, Pf growth 48h inconclusive, Pf growth 96h inconclusive, CHX counter 43
CCN(CC)c1nc2c(s1)C(=O)CC(C)(C)C2	none (no result: Pf growth 48h)
O=c1c2ccccc2nc(N/N=C/c2c(O)ccc3ccccc23)n1O	Shiga toxin inh 53, Pf growth 48h 0.52µM, HCMV antiviral -101, Pf growth 96h 0.47µM, CHX counter 40
COc1cc([C@H]2[C@@H]3CCCC[C@]3(O)CCN2Cc2ccccc2F)ccc1O	Pf growth 48h inconclusive, Pf growth 96h 11.7µM
Cc1ccc(CCNS(=O)(=O)c2cc(-c3cc(C)no3)ccc2C)cc1	none (no result: Shiga toxin inh, Pf growth 48h, Pf growth 96h, CHX counter)
Cc1ccc2nc(-c3ccccn3)oc2c1	none (no result: Pf growth 96h)
CSc1ncccc1C(=O)Nc1cc(C)ccn1	CHX counter 11
Cc1c(N=Cc2cc(Br)cc(Br)c2O)cccc1C(=O)O	Pf growth 48h 12µM, Pf growth 96h inconclusive

Screening data from PubChem BioAssay.
